Compound activity as filed in PubChem.
Sampled rows, rich in hits. Any-hit rate of the full collection: about 18%.
TDP1 cell CPT = qHTS for Inhibitors of human tyrosyl-DNA phosphodiesterase 1 (TDP1): qHTS in cells in presence of CPT; chicken DT40 Tdp1-/-;hTDP1 cells + 20 nM CPT, ATP luminescence, 48 h; Potency, µM (series often up to 46.2 µM), for the others: at the highest dose activity change, negative = growth inhibition, hits mostly inhibitors; 420,000 tested, 12% active; also: potency is read from the fitted curve at half-maximal effect; % is scaled to controls: 0 for no effect and ±100 for the full control effect; nearly all actives have a fitted effect of over 55% in size
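Chicken DT40 Tdp1-/- cells stably complemented with human TDP1 were seeded at 400 cells/well in medium containing 20 nM camptothecin, exposed to pin-transferred compounds, and grown at 37 °C for at least 48 hr. Viability was read as ATP luminescence.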
TGFb inhibitor = qHTS for Inhibitors of TGF-b; HepG2 CAGA-GFP TGF-b/SMAD3 reporter, GFP fluorescence, 18 h; TGF-beta stimulated, 500 pg/mL final; 410,000 tested, 1.2% active; Potency, µM (series often up to 46.1 µM), inactives show at the top dose activity, negative = inhibition, most hits filed as inhibitors; also: potency is read from the fitted curve at half-maximal effect; % is scaled to controls: 0 for no effect and ±100 for the full control effect; nearly all actives have a fitted effect of over 65% in size
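Using HEPG2 CAGA-GFP reporter cells at 1000 cells/well, we pinned test compounds, stimulated with recombinant TGF-beta (500 pg/mL final) and measured total well GFP after 18 h.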
HepG2 tox = qHTS for Inhibitors of TGF-b: Cytotox Counterscreen; HepG2 CAGA-GFP viability, ATP luminescence, 18 h; Potency, µM (top dose mostly 46.1 µM), without a hit: at the top dose activity change, negative = cytotoxicity, usual class: cytotoxic; 410,000 tested, 0.76% active; AID 588856, 2011; also: potency is read from the fitted curve at half-maximal effect
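CellTiter-Glo luminescence gave cytotoxicity after 18 hours at 37 degrees C. The cells were HepG2 CAGA-GFP in 1% FBS DMEM, stimulated with 500 pg/mL TGF-beta after compound addition. %Activity was normalised to no-cell wells (complete cell-killing) and DMSO (no toxicity), and curves were fitted and classified.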
IL1B secr inh = qHTS for Inhibitors of Inflammasome Signaling: IL-1-beta AlphaLISA Primary Screen; THP-1 LPS/ATP IL-1B secretion, AlphaLISA, 16 h; hits give low values; activity change, % at 57.5 µM; 360,000 tested, 4.7% active; AID 743279, 2014; in the data active = activity change below about -50%; inconclusive = mostly about -30% to -49%; also: % is scaled to controls: 0 for no effect and ±100 for the full control effect
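Secreted IL-1B measured by AlphaLISA bead assay after 16 h compound exposure of THP-1 cells; compounds (final up to 57.5 uM) added 1 h before LPS (250 ng/mL) and ATP (1.25 mM) stimulation; lower signal means less secretion.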
DT40 TDP1 no CPT = qHTS for Inhibitors of human tyrosyl-DNA phosphodiesterase 1 (TDP1): qHTS in cells in absence of CPT; DT40 Tdp1-/- hTDP1 cells, no CPT, ATP luminescence, 48 h; Potency, µM (doses to about 46.2 µM), without a hit: at the highest dose activity change, negative = growth inhibition, hits mostly inhibitors; AID 686978, 2013; 420,000 tested, 15% active; also: potency is read from the fitted curve at half-maximal effect; % is scaled to controls: 0 for no effect and ±100 for the full control effect; nearly all actives have a fitted effect of over 55% in size
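Compound effects on proliferation are scored in DT40 Tdp1-/-;hTDP1 cells in the absence of CPT. ATP levels (CellTiter-Glo luminescence) are recorded after a ≥48 hr, 37 °C incubation.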
TDP1 inh = qHTS Assay for Inhibitors of Tyrosyl-DNA Phosphodiesterase (TDP1); Potency, µM (series often up to 130 µM), for the others: at the highest dose activity change, negative = inhibition, hits mostly inhibitors; 350,000 tested, 0.28% active; AID 485290, 2010; recombinant TDP1, AlphaScreen DNA substrate cleavage; also: potency is read from the fitted curve at half-maximal effect; % is scaled to controls: 0 for no effect and ±100 for the full control effect; nearly all actives have a fitted effect of over 40% in size
Target sequence (Q9NUW8 whole entry, looked up): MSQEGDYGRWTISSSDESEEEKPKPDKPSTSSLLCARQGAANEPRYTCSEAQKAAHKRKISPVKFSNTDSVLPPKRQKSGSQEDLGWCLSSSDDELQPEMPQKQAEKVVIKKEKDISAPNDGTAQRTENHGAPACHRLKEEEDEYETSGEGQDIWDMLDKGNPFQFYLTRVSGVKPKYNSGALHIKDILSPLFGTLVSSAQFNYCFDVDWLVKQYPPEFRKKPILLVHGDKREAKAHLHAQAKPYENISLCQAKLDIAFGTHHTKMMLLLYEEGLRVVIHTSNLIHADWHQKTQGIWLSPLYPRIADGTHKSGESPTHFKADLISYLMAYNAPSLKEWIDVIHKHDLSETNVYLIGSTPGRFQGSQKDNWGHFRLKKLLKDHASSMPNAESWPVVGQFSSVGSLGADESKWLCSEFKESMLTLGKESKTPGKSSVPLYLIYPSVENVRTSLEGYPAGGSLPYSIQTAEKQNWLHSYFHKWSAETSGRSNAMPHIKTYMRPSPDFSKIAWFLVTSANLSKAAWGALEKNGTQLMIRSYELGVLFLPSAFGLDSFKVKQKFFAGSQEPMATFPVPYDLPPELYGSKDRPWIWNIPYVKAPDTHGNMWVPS
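Enzyme-compound mixtures sat 15 min at room temperature, followed by a 5 min reaction with 15 nM final substrate and 10 min with AlphaScreen beads. Recombinant human Tdp1 was used at 1 nM final.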
Active calls of the source: *. Unless noted, calls follow the shape of the dose curve; as a rule, active = well fitted curve in the direction sought with a large enough effect; inconclusive = small, poorly fitted or top-dose-only effect, or another doubt; inactive = no such curve, though single readings can be large; an effect the other way counts as inactive or inconclusive.

Screening CCN(Cc1ccccc1)S(=O)(=O)c1ccc(F)c(C(=O)Nc2cc(C(F)(F)F)ccc2Cl)c1 returned TDP1 cell CPT 16µM*, TGFb inhibitor -2%, HepG2 tox -19%, DT40 TDP1 no CPT 23µM* and TDP1 inh -5%.
Screening NC(=O)COc1ccc(-c2noc(COc3ccc(Cl)cc3)n2)cc1 returned TDP1 cell CPT -13%, TGFb inhibitor 0%, HepG2 tox -2%, DT40 TDP1 no CPT -13% and TDP1 inh -2%.
CCOC(=O)c1cnc2c(OC)cccc2c1Oc1ccccc1 was read as TDP1 cell CPT 0%, TGFb inhibitor inconclusive, HepG2 tox -23%, IL1B secr inh 28 and DT40 TDP1 no CPT -8%.
Cc1ccc2[nH]c(SCC(=O)N3CCOCC3)nc2c1C was read as TDP1 cell CPT -12%, TGFb inhibitor 4%, HepG2 tox -22%, IL1B secr inh 29, DT40 TDP1 no CPT -7% and TDP1 inh 2%.
For Cc1ncc([N+](=O)[O-])n1CC(=O)Nc1ccc(F)c(Cl)c1 the results were TDP1 cell CPT 0%, TGFb inhibitor -9%, HepG2 tox -4%, IL1B secr inh 44 and DT40 TDP1 no CPT -16%.
`O=C1NC(=Nc2ccc(O)cc2)S/C1=C\C=C\c1ccco1` gave TDP1 cell CPT 0.82µM*, TGFb inhibitor inconclusive, HepG2 tox 2%, IL1B secr inh 98, DT40 TDP1 no CPT 0.73µM* and TDP1 inh -11%.
Screening CCOC(=O)C1=C(COc2ccccc2)NC(=O)NC1c1ccc(Br)cc1 (stereo not given) returned TDP1 cell CPT 18µM*, TGFb inhibitor -12%, HepG2 tox -18%, IL1B secr inh inconclusive and DT40 TDP1 no CPT 16µM*.
Screening CC(C)c1ccccc1NC(=S)NC1CCN(Cc2ccccc2)CC1 returned TDP1 cell CPT inconclusive, TGFb inhibitor -5%, HepG2 tox -9%, IL1B secr inh inconclusive, DT40 TDP1 no CPT inconclusive and TDP1 inh 3%.
For COc1ccc(N2CCN(C(=O)CC34CC5CC(CC(C5)C3)C4)CC2)c([N+](=O)[O-])c1 the results were TDP1 cell CPT 21µM*, TGFb inhibitor inconclusive, HepG2 tox -1%, IL1B secr inh 12, DT40 TDP1 no CPT 16µM* and TDP1 inh 0%.
Screening Cn1c(=O)c2c(nc(N3CCN(c4ccccc4)CC3)n2CCCc2ccccc2)n(C)c1=O returned TDP1 cell CPT 8.2µM*, TGFb inhibitor inconclusive, HepG2 tox -2%, IL1B secr inh 28, DT40 TDP1 no CPT 6.5µM* and TDP1 inh 6%.
`COc1ccccc1C1(CC(=O)N2CCCCC2)CCOC(C(C)C)C1` (stereo not given) gave TDP1 cell CPT 23µM*, TGFb inhibitor 2%, HepG2 tox -13%, IL1B secr inh 3, DT40 TDP1 no CPT 23µM* and TDP1 inh 3%.
CCCCOC(=O)c1ccc(NC(=O)Cc2coc3ccc(C(C)C)cc23)cc1 was read as TDP1 cell CPT 26µM*, TGFb inhibitor 11µM*, HepG2 tox -39%, DT40 TDP1 no CPT 23µM* and TDP1 inh -4%.
O=C1CCc2cc(S(=O)(=O)Nc3ccc(F)cc3)ccc2N1 was read as TDP1 cell CPT -16%, TGFb inhibitor 0%, HepG2 tox -4%, IL1B secr inh 11, DT40 TDP1 no CPT 1% and TDP1 inh 2%.
